PostGolgi yeast: growth inhibition of a yeast mutant, post-Golgi transport screen | 98,000 tested, 0.9% active | post-Golgi transport phenotypic cell assay | inhibition, % at 10 µM;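 note: yeast cells grown in 1536-well plates; yeast grown about 18 h at 30C before absorbance read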
CYP2C9 inhib: human CYP2C9 inhibition; CYP2C9 Supersomes, luciferin-H conversion, luminescence; inhibition, % at 5 µM; 96,000 tested, 20% active; AID 777;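 active = blocking of liver enzyme CYP2C9 beyond about 50% at 5 µM, limit read from the data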
PostGolgi ctrl: growth of the yeast control strain, post-Golgi counter-screen. AID 738. 98,000 tested, 5% active. efflux-deficient yeast background strain, growth absorbance A615, 16 h. inhibition, % at 10 µM
CYP2C19 inh: human CYP2C19 inhibition; CYP2C19 Supersomes, luciferin-H EGE luminescence, 30 min; P33261; inhibition, % at 5 µM; 96,000 tested, 21% active;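 active = CYP2C19 inhibition above a set limit at 5 µM in the primary screen, cut at about 50% in these data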;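 note: plate controls were negative control wells for no effect and 2.5 mM tranylcypromine positive control for full effect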
CYP2C19 act: cytochrome P450 2C19 (human) activation; P33261; 96,000 tested, under 10 active; recombinant CYP2C19, luciferin-H EGE luminescence; active compounds read high; 0 = fully inhibited enzyme, 1 = untreated enzyme; activation factor at 5 µM;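 active = activation factor of at least 2 at 5 µM in the primary screen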;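 note: 0 = wells with 2.5 mM tranylcypromine and 1 = vehicle-only wells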
CYP2C9 act: increases human cytochrome P450 2C9 activity. recombinant CYP2C9, luciferin-H conversion, luminescence; active compounds read high; factor 1 = untreated enzyme, 0 = blocked. activation factor at 5 µM. 96,000 tested, 1.4% active. AID 1024;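 active = activation factor of 2 or more for CYP2C9 at a 5 µM dose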;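 note: 0 = sulfaphenazole-blocked wells and 1 = vehicle-only wells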
* marks the source's active call; other numbers are inactive results; nt = not tested or not shown. The list is not random: actives were taken first. Their share in the collection is about 32%. Cut-off read from the data, not from the text of the source, unless noted: active = inhibition above about 30%; inactive = the rest.

SMILES	PostGolgi yeast	CYP2C9 inhib	PostGolgi ctrl	CYP2C19 inh	CYP2C19 act	CYP2C9 act
OC1(c2cccc(C(F)(F)F)c2)CCNCC1	-16	-11	0	2	1	1.1
O=C(NC(NC1CCS(=O)(=O)C1)C(=O)c1ccccc1)c1ccc(Cl)cc1 (stereo not given)	-2	4	-4	13	0.9	1
Cc1ccc(CN2CCN(c3ncccn3)CC2)o1	-3	31	5	68*	0.3	0.7
CC(C)(C)C(=O)N(CCN(C(=O)C(C)(C)C)c1ccccc1)c1ccccc1	0	15	12	14	0.9	0.8
CCCS(=O)(=O)N1CCC(C(=O)N2CCc3ccccc3C2)CC1	0	0	-3	34	0.7	1
Cc1ccc(S(=O)(=O)c2c(N)n(/N=C/c3ccco3)c3nc4ccccc4nc23)cc1C	-6	51*	20	23	0.8	0.5
O=C(COc1ccc(S(=O)(=O)N2CCCCC2)cc1)NCc1cccnc1	-13	60*	-3	26	0.7	0.4
O=C1C2C3C=CC(C3=C(c3ccccc3)c3ccccc3)C2C(=O)N1Cc1ccccc1 (stereo not given)	-4	-14	8	54*	0.5	1.1
Cc1c2cccn2cc[n+]1C	4	-22	6	-6	1.1	1.2
CC(=O)c1ccc(S(=O)c2ccccc2)cc1 (stereo not given)	3	-11	7	43	0.6	1.1
COc1ccc(OCC(=O)Nc2cccc(NC(=O)COc3ccc(OC)cc3)n2)cc1	-4	72*	5	44	0.6	0.3
COCON1C(=O)CN(C(C)=O)C1c1ccc(Cl)cc1Cl (stereo not given)	-2	-2	3	34	0.7	1
COc1ccc(OCCSc2nnc(CCNC(=O)c3ccc(OC)cc3)n2C)cc1	2	24	3	11	0.9	0.8
CCCn1c(=O)c2ccccc2n2c(SCC(=O)c3ccccc3)nnc12	17	55*	8	38	0.6	0.4
CC(C)COP(=O)(c1ccc(N(C)C)cc1)C(O)c1ccncc1 (stereo not given)	-1	58*	2	72*	0.3	0.4
CC(=O)Nc1nc(-c2ccc(Br)s2)cs1	-3	24	-4	28	0.7	0.8
CC1CCCN(C(=O)CSc2nnc(-c3c[nH]c4ccccc34)o2)C1 (stereo not given)	-3	-31	5	71*	0.3	1.3
Cc1noc(/C=C/c2ccco2)c1S(=O)(=O)N1CCC(C(=O)N(C)Cc2ccccc2)CC1	-8	76*	15	36	0.6	0.2
CCC(c1nnnn1C(C)(C)C)N1CCN(C2CCCC2)CC1 (stereo not given)	-5	22	-11	8	0.9	0.8
CCCS(=O)(=O)N1CCN(C(=O)c2cc(OC)cc(OC)c2)CC1	-5	11	-1	71*	0.3	0.9
Cc1ccc(C(=O)C(C)OC(=O)c2cc3cc([N+](=O)[O-])ccc3oc2=O)cc1 (stereo not given)	-9	88*	-4	16	0.8	0.1
O/N=C(/CCc1ccccc1)C1(O)CCCCC1	-2	59*	2	81*	0.2	0.4
Cc1c(/C=C(\C#N)c2nn(-c3ccccc3)c(N)c2C#N)c2ccccc2n1Cc1ccc(F)cc1	-7	16	-6	1	1	0.8
CCCn1cc(NC(=O)C2CC(c3cccc(Br)c3)=NO2)cn1 (stereo not given)	-1	-38	5	42	0.6	1.4
O=C(C1CN(S(=O)(=O)c2ccccc2)CCN1S(=O)(=O)c1ccccc1)N1CCCCCC1 (stereo not given)	-2	-19	20	-9	1.1	1.2
Clc1cc(Sc2ccc(Br)cc2)nnc1-c1ccccc1	-8	68*	65*	54*	0.5	0.3
Cn1c(=O)c(C(=O)CN2CCCc3ccccc32)c(N)n(Cc2ccccc2)c1=O	-1	93*	20	87*	0.1	0.1
COc1cc(S(=O)(=O)NCCN2CCOCC2)c(OC)cc1Cl	-3	12	32*	65*	0.4	0.9
O=C(Cn1c(C(=O)NCc2ccco2)cc2sccc21)c1ccccc1	-4	39	44*	29	0.7	0.6
CC(C)(C)Nc1nc(OCC(F)(F)F)nc(OCC(F)(F)F)n1	-3	4	5	7	0.9	1

Assay outcomes as filed in PubChem BioAssay.
